Assay outcomes as filed in PubChem BioAssay.
VACV mCherry inh – vaccinia inhibition (mCherry reporter); AID 720579; 310,000 tested, 0.63% active; Vaccinia virus mCherry reporter infection, fluorescence; Potency, µM (series often up to 36.5 µM), for the others: at the highest dose activity change, negative = inhibition, most hits filed as inhibitors; calls by dose curve; tested in A549 cells; also: nearly all actives have a fitted effect of over 35% in size
Vaccinia Venus – vaccinia inhibition (Venus reporter). Potency, µM (top dose mostly 36.5 µM), for inactives: top-dose activity change, negative = inhibition, most hits filed as inhibitors. 330,000 tested, 0.46% active. Vaccinia virus Venus reporter expression, fluorescence. AID 720580; calls by dose curve; tested in A549 cells; also: nearly all actives have a fitted effect of over 30% in size
HCV inh – blocks hepatitis C virus. Huh7.5.1 HCVcc-Cre infection, luciferase reporter, 44 h. Potency, µM (top dose mostly 41.8 µM), inactives show at the top dose activity change, negative = inhibition, actives largely listed as inhibitors. 340,000 tested, 3.4% active. AID 651820; active = well fitted inhibition curve with a large enough effect; inconclusive = small, poorly fitted or top-dose-only effect, or another doubt; inactive = no such curve, though single readings can be large or run the other way
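Whole-lifecycle infectious HCVcc-Cre system; cells 1,000/well, compound then virus (~0.5 moi) added 4 h after plating, 44 h culture. Luciferase read 15 sec following 15 min substrate incubation, room temp.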
* = called active by the depositor; i = inactive; ? = inconclusive; . = not tested or not shown; [ ] = another dose, or the depositor's remark. Shown are actives, neighbours in structure and some others; about 3.3% of the full set was active somewhere. % is scaled to controls: 0 for no effect and ±100 for the full control effect; potency is read from the fitted curve at half-maximal effect.

SMILES | VACV mCherry inh | Vaccinia Venus | HCV inh
CCOCCCNC1=C(Cl)C(=O)c2ccccc2C1=O | . | . | -13%
Cc1ccccc1OCC(=O)Nc1ccc(S(=O)(=O)N2CCCC2)cc1 | -20% | -2% | ?
CC(/C=C/C=C/c1ccccc1)=N\NC(=O)c1cccnc1 | -10% | -6% | 7%
COc1ccccc1-c1nnc(NC(=O)CCS(=O)(=O)c2ccc(F)cc2)o1 | ? | 4.5µM* | .
O=c1c2cc3c(cc2[nH]c(=S)n1C1CCN(Cc2ccccc2)CC1)OCO3 | i | -1% | 13µM*
CCCN(C(=O)Cn1ncc2c(=O)oc3ccccc3c21)c1cccc(C)c1 | -1% | 5% | -12%
CSc1ncccc1C(=O)NCC1Cc2cc(-c3cnccn3)ccc2O1 (stereo not given) | -2% | 7% | .
CCCCc1nc(Cl)c(CO)n1Cc1ccc(-c2ccccc2-c2nn[nH]n2)cc1 | -11% | -14% | 0.56µM*
CSc1ccccc1NC(=O)c1cc(-c2cccnc2)nc2ccc(Br)cc12 | i | -10% | 11µM*
CN(C)c1ccc(-[n+]2c(-c3ccccc3)cc(-c3ccccc3)cc2-c2ccccc2)cc1 | -20% | ? | 7.1µM*
O=C(NC1CCN(Cc2ccccc2)CC1)C1CCN(S(=O)(=O)c2ccc(Cl)cc2)CC1 | ? | -8% | 10µM*
C#CCNC(=O)C1=C[C@H](c2coc3ccccc3c2=O)[C@@H](CCCO)[C@H](OCC)O1 | -11% | -18% | 17%
COc1ccc(CCC(=O)Nc2ccc(Cl)c(S(=O)(=O)N3CCCC3)c2)cc1 | i | -21% | 5.6µM*
Cc1nc2ccccc2c(=O)n1/N=C/c1cc(Br)ccc1O | ? | -25% | ?
Cc1ccc(-c2nc3ccccn3c2Nc2ccccc2C)s1 | 10% | 3% | .
COc1ccc(Cl)cc1NC(=O)Cn1c(=O)n(CCC(=O)NCc2ccc3c(c2)OCO3)c(=O)c2ccccc21 | -27% | -22% | .
COc1cc2c(NC3CCN(C)CC3)nc(N3CCCN(C)CC3)nc2cc1OCCOCCN(C)C | -23% | -20% | .
COc1cccc(OCc2cc(C(=O)NCCN3CCCCC3CO)no2)c1 (stereo not given) | i | -16% | -25%
OC(COC(c1ccc(Cl)cc1)c1ccc(Cl)cc1)CN1CCCC1 (stereo not given) | . | . | 5.6µM*
C=CCc1cccc(CNc2c(C)n(C)n(-c3ccccc3)c2=O)c1O | . | . | 32µM*
O=C(Cc1ccccc1)NC(NC(=S)Nc1cc(Cl)ccc1Cl)C(Cl)(Cl)Cl (stereo not given) | . | . | -4%
COC(=O)c1c(NC(=O)COc2ccc(Cl)cc2)sc2c1CC(C)(C)NC2(C)C | i | -9% | 11µM*
CN(C(=O)Cn1cc(S(=O)(=O)N2CCN(c3ccccc3F)CC2)c2ccccc2c1=O)c1ccc(Cl)cc1 | -13% | -4% | .
C/C(=N\NC(=O)c1c[nH]c2ccccc12)c1ccco1 | -12% | 0% | -5%
CCCCC(=O)Nc1nc(C)c(-c2csc(Nc3cc(Cl)ccc3OC)n2)s1 | ? | -26% | -28%
SMILES | VACV mCherry inh | Vaccinia Venus | HCV inh
OC(COC(c1ccccc1)c1ccccc1)CN1CCc2ccccc2C1 (stereo not given) | -23% | -14% | ?
COc1ccc(C(=O)Nc2ccccc2N2CCOCC2)cc1Br | -8% | -6% | -26%
COCc1c(C(=O)N2CCN(C)CC2)cnn1-c1ncc2c(n1)-c1ccccc1CCC2 | -24% | -12% | .
C[C@H](NC(=O)c1cc2c([nH]c3ccccc32)c(-c2ccccc2)n1)C(=O)O | . | . | 3%
Cc1sc2ncnc(N3CCC(C(=O)Nc4cc(C(F)(F)F)ccc4OCC(F)(F)F)CC3)c2c1C | . | . | 7.9µM*
CCOC(=O)CC(NC(=O)c1cc2c(=O)n3cccc(C)c3nc2s1)c1ccc(OCC)c(OC)c1 (stereo not given) | -10% | -8% | .
C#CCNC(=O)C[C@@H]1C[C@@]2(C(=O)OC)CCCCC=C2N(CCC2=CCCCC2)C1=O | 21% | -6% | .
O=C(Nc1nc(-c2ccc3ccccc3c2)cs1)C1CCN(S(=O)(=O)c2cccs2)CC1 | -4% | -11% | ?
COc1cc2c(NC3CCN(C)CC3)nc(N3CCN(C)CC3)nc2cc1OCCOCCN(C)C | -20% | -19% | .
CS(=O)(=O)Nc1cccc(-c2nc(Nc3ccc(F)cc3)c3ccccc3n2)c1 | -13% | -7% | .
O=C(Nc1ccc(Cl)cc1)N1CCSC1=NCc1ccccc1 | -16% | -13% | 13%
O=C(CNC(=O)c1cc(Cl)cc([N+](=O)[O-])c1)OCC(=O)N1CCCCC1 | -9% | -6% | 13%
CCOc1ccccc1N1CCN(C(=O)c2cc(S(=O)(=O)N3CCCCC3)ccc2C)CC1 | . | . | -20%
CN1CCN(c2ccc(-c3ccc4ccccc4n3)cc2)CC1 | 0% | -2% | 16µM*
CCN(CC)C(=O)c1nn(-c2ccccc2)c2c1C1CCC2(C)C1(C)C (stereo not given) | -4% | -11% | 13µM*
CCOCCCn1c(SCC(=O)Nc2ccccc2)nc2ccccc2c1=O | -22% | ? | -7%
c1ccc(Cn2c(CNc3nc4ccccc4n3CCN3CCCCC3)nc3ccccc32)cc1 | . | -25% | 11µM*
CCOC(=O)C1(CC2CC2)CCN(Cc2cn(C)c3ccccc23)CC1 | -18% | -22% | 10µM*
O=c1cc(-c2ccc(O)c(O)c2)oc2cc(O)cc(O)c12 | ? | ? | -3%[8.37 µM]
C=CCn1c(-c2ccc(S(=O)(=O)N3CCOCC3)cc2)csc1=Nc1ccccc1 | . | -22% | -3%
O=[N+]([O-])c1cccc(S(=O)(=O)c2ccc(N3CCCCC3)c([N+](=O)[O-])c2)c1 | i | -16% | 8.9µM*
COc1cccc(-c2cc(NC=O)c3ncc(-c4ccc(F)c(Cl)c4)n3c2)c1 | 4% | 5% | .
C=CCOn1c(=O)c(-c2ccc(C)cc2)[n+]([O-])c2ccccc21 | -13% | -9% | -6%
COc1ccc2c(c1OC)C(=O)OC2Nc1nc(-c2ccc(-c3ccccc3)cc2)cs1 (stereo not given) | ? | ? | 8.9µM*
CCOC(=O)Nc1ccc2c3c(cccc13)-c1ccccc1-2 | -29% | -18% | 10µM*
SMILES | VACV mCherry inh | Vaccinia Venus | HCV inh
O=C(NCC1Cc2cc(F)cc(-c3cnccn3)c2O1)c1cccc(-c2ccccc2F)c1 (stereo not given) | i | -13% | .
CC(=O)CSc1cc(-c2ccccc2)nc2ncnn12 | -5% | 16% | 4%
CCc1ccc(S(=O)(=O)c2nnn3c2nc(Nc2ccc(NC(C)=O)cc2)c2sccc23)cc1 | -8% | -13% | .
Cc1sc2ncnc(N3CCC(C(=O)Nc4ccccc4C(C)(C)C)CC3)c2c1C | i | -13% | 2%
COC(=O)c1c(C)cc(O)c(C=O)c1O | -16% | -7% | -18%
COc1cc2c(cc1OC)CN(c1nc(CN3CCCC3)nc3sc(C)c(C)c13)CC2 | -15% | -13% | ?
Cc1ccc(CC2C(=O)N(c3ccccc3)C(=O)C2C)cc1 (stereo not given) | -8% | -14% | 13%
COc1cccc(NC(=O)CSC2=Nc3ccccc3N=C(c3ccc(F)cc3)C2)c1 | -11% | -14% | .
COc1ccc(CNC(=O)c2cc(S(=O)(=O)N3CCCCC3)ccc2Cl)cc1OC | i | -20% | 11µM*
CCOc1cc(CNCc2ccccc2)ccc1OCC(=O)NC1CCCCC1 | -5% | -20% | 2.5µM*
OCCCc1nc2n(n1)C(c1ccccc1)C=C(c1ccc(F)cc1)N2 (stereo not given) | . | . | 11µM*
